The source of these data is PubChem BioAssay AID720603 (Broad Institute, 2013).

Potency and affinity values are given separately. Results filed as inconclusive are left out. A call without a number means that no potency is given here. Active and inactive are the calls of the source.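 Rule for the calls: active = every test run gave an active call, each with a potency at or below twice the top valid dose; inconclusive = test runs disagree, or curve fits are weak or unclear; inactive = every test run inactive, including wrong-way signal.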

This experiment can be described thus: cytotoxicity in mouse C2C12 myoblasts – cell-based, CellTiter-Glo ATP luminescence, 8/24/48 h, dry powder, cytotoxicity control for HRAS target identification, dose response (AID 720603). In general terms: Cellular ATP, detected with luciferase, serves as a proxy for viable cell number.

As to `Cc1onc(C(=O)N2CCN(C(c3ccncc3)c3ccncc3)CC2)c1[N+](=O)[O-]`, the compound was called inactive.
